From paper PMC7862700, “An all-to-all approach to the identification of sequence-specific readers for epigenetic DNA modifications on cytosine”

Experiments:
Assay in all cases: DAPPL (digital affinity profiling via proximity ligation, sequencing); 10 mM Tris-HCl pH 7.5, 50 mM NaCl, 1 mM DTT, 4% glycerol, room temperature, 30 min; GST-TFs on glutathione beads, 16-mer random dsDNA library, 0.1% formaldehyde crosslink after washing; high values mean tight binding
Conditions in all cases: protein: recombinant; tags: N-terminal GST; dsDNA, one strand shown
FEV = target: T1, FEV (Homo sapiens, UniProt Q99581 1-238)
T1 sequence: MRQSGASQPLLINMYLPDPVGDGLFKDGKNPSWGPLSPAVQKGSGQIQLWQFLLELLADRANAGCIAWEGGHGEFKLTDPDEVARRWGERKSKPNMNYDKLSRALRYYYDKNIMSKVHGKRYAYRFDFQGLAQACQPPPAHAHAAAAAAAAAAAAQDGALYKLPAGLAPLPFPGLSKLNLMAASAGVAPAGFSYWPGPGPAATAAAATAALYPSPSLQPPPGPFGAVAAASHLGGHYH
Outline: (§1)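 Sequencing on an Illumina NextSeq500 followed washing, crosslinking with 0.1% formaldehyde, proximity ligation (BsaI/T4 ligase, 1 h, 37 °C) and PCR amplification of pools that had been incubated for 30 min at room temperature with 200 nmole of a random double-stranded 16-mer DNA library in Tris/NaCl/DTT/glycerol buffer. Each pool held DNA-barcoded human transcription factors, expressed in yeast as GST fusions and captured on glutathione beads, plus a tag-only sample. Binding signal is a hexamer's read frequency for a factor divided by its frequency in the tag-only sample.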

ETV5 = ETV5 (Homo sapiens, UniProt P41161 1-510)
Sequence of ETV5 (P41161 whole entry): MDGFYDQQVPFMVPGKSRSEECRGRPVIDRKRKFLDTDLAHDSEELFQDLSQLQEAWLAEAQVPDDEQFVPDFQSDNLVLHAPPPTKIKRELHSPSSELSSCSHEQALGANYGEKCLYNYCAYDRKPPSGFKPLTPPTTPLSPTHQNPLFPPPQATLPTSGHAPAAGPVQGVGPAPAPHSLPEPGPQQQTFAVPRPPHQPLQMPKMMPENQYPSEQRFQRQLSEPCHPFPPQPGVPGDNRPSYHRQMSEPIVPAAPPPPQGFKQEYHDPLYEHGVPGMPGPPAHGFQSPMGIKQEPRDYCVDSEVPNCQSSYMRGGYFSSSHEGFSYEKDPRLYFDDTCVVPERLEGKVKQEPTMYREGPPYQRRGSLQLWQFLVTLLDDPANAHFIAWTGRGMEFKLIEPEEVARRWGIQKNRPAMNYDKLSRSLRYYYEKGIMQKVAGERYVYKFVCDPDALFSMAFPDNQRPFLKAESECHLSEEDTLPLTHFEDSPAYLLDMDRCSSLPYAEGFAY
Outline: as §1

SPIC = target: T2, SPIC (Homo sapiens, UniProt Q8N5J4 1-248)
T2 sequence: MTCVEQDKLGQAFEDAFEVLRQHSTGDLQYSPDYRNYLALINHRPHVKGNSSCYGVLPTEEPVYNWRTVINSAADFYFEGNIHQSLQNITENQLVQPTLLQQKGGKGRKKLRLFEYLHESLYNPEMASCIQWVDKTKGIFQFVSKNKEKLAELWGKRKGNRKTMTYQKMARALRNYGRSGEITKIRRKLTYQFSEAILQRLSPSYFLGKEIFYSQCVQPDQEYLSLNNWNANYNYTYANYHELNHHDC
Outline: as §1

ELF4 = ELF4 (Homo sapiens, UniProt Q99607 1-663)
Sequence of ELF4 (Q99607 whole entry): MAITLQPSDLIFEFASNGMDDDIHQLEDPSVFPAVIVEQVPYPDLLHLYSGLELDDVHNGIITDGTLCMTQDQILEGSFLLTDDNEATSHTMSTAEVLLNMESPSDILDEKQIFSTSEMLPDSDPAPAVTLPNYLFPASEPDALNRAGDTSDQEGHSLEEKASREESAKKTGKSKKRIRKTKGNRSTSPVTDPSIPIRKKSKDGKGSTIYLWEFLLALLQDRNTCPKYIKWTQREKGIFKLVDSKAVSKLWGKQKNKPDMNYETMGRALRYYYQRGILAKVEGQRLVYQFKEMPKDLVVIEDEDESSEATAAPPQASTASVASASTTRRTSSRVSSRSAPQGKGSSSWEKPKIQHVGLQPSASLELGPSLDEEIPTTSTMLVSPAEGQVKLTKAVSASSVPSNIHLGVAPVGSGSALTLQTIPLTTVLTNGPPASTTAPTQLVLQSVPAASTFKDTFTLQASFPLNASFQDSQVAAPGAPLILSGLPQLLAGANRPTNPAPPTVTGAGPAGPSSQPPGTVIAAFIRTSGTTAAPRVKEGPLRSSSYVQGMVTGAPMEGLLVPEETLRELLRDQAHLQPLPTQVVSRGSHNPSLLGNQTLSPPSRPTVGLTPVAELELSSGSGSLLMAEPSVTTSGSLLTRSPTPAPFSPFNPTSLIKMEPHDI
Outline: as §1

ELK4 = target: T3, ELK4 (Homo sapiens, UniProt P28324-2 1-405)
T3 sequence: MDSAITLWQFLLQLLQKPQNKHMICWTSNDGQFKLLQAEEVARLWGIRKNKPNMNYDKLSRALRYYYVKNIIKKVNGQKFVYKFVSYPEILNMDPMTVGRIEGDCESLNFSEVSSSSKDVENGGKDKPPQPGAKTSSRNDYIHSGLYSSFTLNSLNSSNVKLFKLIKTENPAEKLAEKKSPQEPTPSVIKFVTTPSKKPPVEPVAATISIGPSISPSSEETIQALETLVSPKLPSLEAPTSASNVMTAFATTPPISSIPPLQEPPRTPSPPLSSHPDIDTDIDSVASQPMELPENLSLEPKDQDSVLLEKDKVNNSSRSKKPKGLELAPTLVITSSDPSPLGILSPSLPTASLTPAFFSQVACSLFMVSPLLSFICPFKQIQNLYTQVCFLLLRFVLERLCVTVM
Outline: as §1

ETV2 = target: T4, ETV2 (Homo sapiens, UniProt O00321 1-342)
T4 sequence: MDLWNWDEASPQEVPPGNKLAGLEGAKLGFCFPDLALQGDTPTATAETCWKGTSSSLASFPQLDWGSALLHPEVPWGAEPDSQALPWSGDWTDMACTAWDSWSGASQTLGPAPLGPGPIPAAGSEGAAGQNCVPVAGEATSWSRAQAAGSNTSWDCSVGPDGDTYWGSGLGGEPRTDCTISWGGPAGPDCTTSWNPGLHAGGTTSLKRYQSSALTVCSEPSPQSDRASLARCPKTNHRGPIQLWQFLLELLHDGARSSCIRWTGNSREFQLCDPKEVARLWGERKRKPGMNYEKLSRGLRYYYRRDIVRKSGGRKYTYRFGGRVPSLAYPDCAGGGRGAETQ
Outline: as §1

ETV1 = ETV1 (Homo sapiens, UniProt P50549 1-477)
Sequence of ETV1 (P50549 whole entry): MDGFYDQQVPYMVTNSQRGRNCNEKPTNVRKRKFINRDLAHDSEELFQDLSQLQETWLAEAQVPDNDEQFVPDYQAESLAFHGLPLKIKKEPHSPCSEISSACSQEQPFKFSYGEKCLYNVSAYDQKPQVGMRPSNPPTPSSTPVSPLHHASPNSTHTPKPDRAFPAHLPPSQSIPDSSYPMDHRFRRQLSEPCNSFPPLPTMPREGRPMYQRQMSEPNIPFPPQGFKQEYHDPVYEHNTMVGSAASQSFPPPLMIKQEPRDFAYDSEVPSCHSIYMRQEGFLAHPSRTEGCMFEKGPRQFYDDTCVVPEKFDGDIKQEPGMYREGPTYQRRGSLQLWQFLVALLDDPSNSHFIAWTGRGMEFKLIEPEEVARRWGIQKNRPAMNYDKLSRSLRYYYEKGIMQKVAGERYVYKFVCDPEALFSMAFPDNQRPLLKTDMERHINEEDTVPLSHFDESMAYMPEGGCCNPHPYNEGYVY
Outline: as §1

ERF = target: T5, ERF (Homo sapiens, UniProt P50548 1-548)
T5 sequence: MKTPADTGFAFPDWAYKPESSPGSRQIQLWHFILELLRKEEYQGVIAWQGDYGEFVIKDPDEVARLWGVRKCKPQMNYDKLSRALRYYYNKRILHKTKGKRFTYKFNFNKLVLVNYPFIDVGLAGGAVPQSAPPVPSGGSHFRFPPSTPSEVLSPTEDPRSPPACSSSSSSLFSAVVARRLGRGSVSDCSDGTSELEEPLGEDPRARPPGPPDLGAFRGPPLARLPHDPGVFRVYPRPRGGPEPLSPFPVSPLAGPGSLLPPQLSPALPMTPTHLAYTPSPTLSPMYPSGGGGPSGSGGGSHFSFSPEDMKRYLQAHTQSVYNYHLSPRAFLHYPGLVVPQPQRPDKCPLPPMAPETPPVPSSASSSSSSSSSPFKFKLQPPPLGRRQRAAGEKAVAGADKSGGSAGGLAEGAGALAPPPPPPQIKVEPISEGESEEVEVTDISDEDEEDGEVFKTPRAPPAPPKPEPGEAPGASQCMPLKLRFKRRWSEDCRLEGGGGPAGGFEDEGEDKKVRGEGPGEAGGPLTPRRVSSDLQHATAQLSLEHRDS
Outline: as §1

ETV3L = target: T6, ETV3L (Homo sapiens, UniProt Q6ZN32 1-361)
T6 sequence: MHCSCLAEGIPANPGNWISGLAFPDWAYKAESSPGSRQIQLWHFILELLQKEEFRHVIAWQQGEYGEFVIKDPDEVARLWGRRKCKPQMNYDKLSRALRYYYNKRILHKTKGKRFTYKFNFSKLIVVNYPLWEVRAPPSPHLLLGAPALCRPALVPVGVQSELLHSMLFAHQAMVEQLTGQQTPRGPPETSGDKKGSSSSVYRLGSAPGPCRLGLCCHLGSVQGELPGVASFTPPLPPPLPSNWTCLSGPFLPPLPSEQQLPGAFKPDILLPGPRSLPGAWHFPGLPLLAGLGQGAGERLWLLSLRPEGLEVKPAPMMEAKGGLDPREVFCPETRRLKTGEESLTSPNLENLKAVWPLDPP
Outline: as §1

ETS2 = target: T7, ETS2 (Homo sapiens, UniProt P15036 1-469)
T7 sequence: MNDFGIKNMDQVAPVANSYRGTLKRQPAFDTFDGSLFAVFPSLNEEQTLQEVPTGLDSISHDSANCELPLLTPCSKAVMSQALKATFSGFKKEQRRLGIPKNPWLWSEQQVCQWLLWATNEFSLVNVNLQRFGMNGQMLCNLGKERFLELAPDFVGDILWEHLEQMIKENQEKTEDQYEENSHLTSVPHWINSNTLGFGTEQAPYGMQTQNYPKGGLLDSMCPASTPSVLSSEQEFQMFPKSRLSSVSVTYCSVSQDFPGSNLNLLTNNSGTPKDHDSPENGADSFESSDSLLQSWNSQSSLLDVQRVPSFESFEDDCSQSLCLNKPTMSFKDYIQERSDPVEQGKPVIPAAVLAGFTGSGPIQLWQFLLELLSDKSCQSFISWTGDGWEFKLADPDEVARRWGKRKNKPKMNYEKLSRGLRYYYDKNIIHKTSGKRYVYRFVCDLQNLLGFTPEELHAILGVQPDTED
Outline: as §1

SPDEF = target: T8, SPDEF (Homo sapiens, UniProt O95238 1-335)
T8 sequence: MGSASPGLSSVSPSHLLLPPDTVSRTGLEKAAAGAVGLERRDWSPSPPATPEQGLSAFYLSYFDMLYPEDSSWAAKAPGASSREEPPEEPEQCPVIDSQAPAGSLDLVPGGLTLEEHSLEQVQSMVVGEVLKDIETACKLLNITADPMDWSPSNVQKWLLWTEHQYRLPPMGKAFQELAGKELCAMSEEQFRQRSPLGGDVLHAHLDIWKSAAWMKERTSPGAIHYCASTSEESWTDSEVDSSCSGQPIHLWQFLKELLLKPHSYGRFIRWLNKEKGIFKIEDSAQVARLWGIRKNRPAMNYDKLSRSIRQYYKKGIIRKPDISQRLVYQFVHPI
Outline: as §1

ETV7 = target: T9, ETV7 (Homo sapiens, UniProt Q9Y603 1-341)
T9 sequence: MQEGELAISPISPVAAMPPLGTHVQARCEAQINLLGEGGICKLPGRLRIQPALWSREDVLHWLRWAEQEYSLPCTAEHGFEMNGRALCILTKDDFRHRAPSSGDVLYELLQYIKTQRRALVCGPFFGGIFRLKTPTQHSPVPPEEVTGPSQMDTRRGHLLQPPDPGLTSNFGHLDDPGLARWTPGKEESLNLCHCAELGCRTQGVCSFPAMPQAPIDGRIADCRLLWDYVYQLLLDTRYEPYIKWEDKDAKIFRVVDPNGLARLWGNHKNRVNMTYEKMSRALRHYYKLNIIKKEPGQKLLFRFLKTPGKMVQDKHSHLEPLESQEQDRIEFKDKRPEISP
Outline: as §1

ELF5 = target: T10, ELF5 (Homo sapiens, UniProt Q9UKW6-2 1-255)
T10 sequence: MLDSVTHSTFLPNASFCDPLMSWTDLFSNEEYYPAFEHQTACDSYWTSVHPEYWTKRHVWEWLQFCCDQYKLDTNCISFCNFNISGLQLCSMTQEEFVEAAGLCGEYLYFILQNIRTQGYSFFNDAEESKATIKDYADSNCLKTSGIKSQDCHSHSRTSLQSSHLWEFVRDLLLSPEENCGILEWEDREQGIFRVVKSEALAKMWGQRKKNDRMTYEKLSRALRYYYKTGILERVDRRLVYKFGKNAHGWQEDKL
Outline: as §1

ETV3 = target: T11, ETV3 (Homo sapiens, UniProt P41162-2 1-143)
T11 sequence: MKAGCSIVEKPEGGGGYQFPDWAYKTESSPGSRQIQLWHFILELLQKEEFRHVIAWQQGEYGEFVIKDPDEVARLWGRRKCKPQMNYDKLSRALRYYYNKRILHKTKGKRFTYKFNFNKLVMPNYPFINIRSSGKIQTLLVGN
Outline: as §1

ETV6 = ETV6 (Homo sapiens, UniProt P41212 1-452)
Sequence of ETV6 (P41212 whole entry): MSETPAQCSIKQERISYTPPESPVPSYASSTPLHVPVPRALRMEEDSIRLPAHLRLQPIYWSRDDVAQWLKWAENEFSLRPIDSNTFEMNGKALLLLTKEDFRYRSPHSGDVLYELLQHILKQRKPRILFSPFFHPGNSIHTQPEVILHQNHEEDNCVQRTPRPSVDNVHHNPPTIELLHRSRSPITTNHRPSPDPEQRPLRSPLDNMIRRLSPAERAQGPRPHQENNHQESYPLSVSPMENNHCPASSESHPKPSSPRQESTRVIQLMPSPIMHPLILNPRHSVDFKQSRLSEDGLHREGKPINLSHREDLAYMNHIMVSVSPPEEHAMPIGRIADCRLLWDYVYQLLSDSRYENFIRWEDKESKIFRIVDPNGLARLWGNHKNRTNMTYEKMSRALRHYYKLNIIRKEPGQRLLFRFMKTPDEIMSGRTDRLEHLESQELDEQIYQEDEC
Outline: as §1

| Sequence | binding signal (FEV) | binding signal (ETV5) | binding signal (SPIC) | binding signal (ELF4) | binding signal (ELK4) | binding signal (ETV2) | binding signal (ETV1) | binding signal (ERF) | binding signal (ETV3L) | binding signal (ETS2) | binding signal (SPDEF) | binding signal (ETV7) | binding signal (ELF5) | binding signal (ETV3) | binding signal (ETV6) |
| --- | --- | --- | --- | --- | --- | --- | --- | --- | --- | --- | --- | --- | --- | --- | --- |
| TGCTTG | 1.09 fold enrichment (6-mer frequency, TF over GST control) | 1.2 fold enrichment (6-mer frequency, TF over GST control) | 1.31 fold enrichment (6-mer frequency, TF over GST control) | 1.12 fold enrichment (6-mer frequency, TF over GST control) | 1.4 fold enrichment (6-mer frequency, TF over GST control) | 1.26 fold enrichment (6-mer frequency, TF over GST control) | 1.21 fold enrichment (6-mer frequency, TF over GST control) | 1.14 fold enrichment (6-mer frequency, TF over GST control) | 1.13 fold enrichment (6-mer frequency, TF over GST control) | 1.14 fold enrichment (6-mer frequency, TF over GST control) | 1.11 fold enrichment (6-mer frequency, TF over GST control) | 1.19 fold enrichment (6-mer frequency, TF over GST control) | 1.04 fold enrichment (6-mer frequency, TF over GST control) | 1.17 fold enrichment (6-mer frequency, TF over GST control) | 1.11 fold enrichment (6-mer frequency, TF over GST control) |
| CCCATG | 1.06 fold enrichment (6-mer frequency, TF over GST control) | 1.09 fold enrichment (6-mer frequency, TF over GST control) | 1.02 fold enrichment (6-mer frequency, TF over GST control) | 1.12 fold enrichment (6-mer frequency, TF over GST control) | 1.18 fold enrichment (6-mer frequency, TF over GST control) | 1.02 fold enrichment (6-mer frequency, TF over GST control) | 1.01 fold enrichment (6-mer frequency, TF over GST control) | 1.14 fold enrichment (6-mer frequency, TF over GST control) | 1.11 fold enrichment (6-mer frequency, TF over GST control) | 1.02 fold enrichment (6-mer frequency, TF over GST control) | 1.1 fold enrichment (6-mer frequency, TF over GST control) |  |  | 1.14 fold enrichment (6-mer frequency, TF over GST control) | 1.12 fold enrichment (6-mer frequency, TF over GST control) |
